PubChem BioAssay AID1159524 (National Center for Advancing Translational Sciences (NCATS), 2015)
Screen size: about 410,000 compounds; about 5,100 (1.2%) were called active. A call without a number means that no potency is given here. Another 8% or so got no clear call; they are omitted. Calls follow the shape of the full dose curve; tested in HEK293T cells. The sample as a whole holds a higher share of actives than the screen did.

Experiment: High Throughput Screening for Foot and Mouth Disease Virus Antivirals; also: read-out not given here; nearly all actives have a fitted effect of over 45% in size
Settings: FMDV antiviral cell-based qHTS; series mostly up to 57.9 µM
Potency is read from the fitted curve at half-maximal effect.

Row | SMILES | Potency
1 | O=c1c(CN2CCOc3ccc(CN4CCC(Oc5cccnc5)CC4)cc3C2)coc2ccccc12 | inactive
2 | CCN(CC)c1cc(NC2CCCCC2)c2c3c(onc13)-c1ccccc1C2=O | inactive
3 | CN(C)CCc1c[nH]c2ccc(Cn3cncn3)cc12 | inactive
4 | Cc1[nH]c2ccccc2c1/C=C(/C#N)C(=O)NC(C)C | inactive
5 | Cc1nc2cnc(N3CCN(C)CC3)nc2n(CCC#N)c1=O | inactive
6 | Cc1no[n+]([O-])c1COc1ccccc1/C=C1\NC(=S)NC1=O | inactive
7 | Cc1ccc2nc(CNC(=O)c3ccccc3)[nH]c2c1 | inactive
8 | Cc1cc(NC(=O)CSc2ncc(C(=O)Nc3ccc(Cl)cc3)c(=O)n2C)no1 | inactive
9 | O=C(O)CCc1cccnc1 | inactive
10 | COc1ccc(C(=O)Nc2ccc(-n3nncc3-c3ccccc3)cc2)cc1OC | inactive
11 | CC(NS(=O)(=O)c1ccc(Br)cc1)C(=O)NCC1CCCO1 (centres undefined) | 1 µM (active)
12 | C=CCOc1ccc(/C=C/C(=O)OC(C)C(=O)Nc2ccc(NC(C)=O)cc2)cc1 (centres undefined) | inactive
13 | COc1ccc(CC(=O)Nc2nnc3n2CCS3)cc1OC | inactive
14 | CCc1nn(CCCC(=O)NCc2ccccc2OC)c(=O)c2cc3occc3n12 | inactive
15 | COc1ccc(-n2c(=O)c(-c3cn(C)c4ccccc34)nc3cnc(OC)nc32)cc1 | inactive
16 | CC1O[C@@H](Oc2c(-c3ccc(O)c(O)c3)oc3cc(O)cc(O)c3c2=O)C(O)C(O)C1O (some centres undefined) | inactive
17 | CC(=O)Nc1c(C)nn(-c2ccccc2)c1N1CCC(C(=O)Nc2cc(Cl)ccc2C)CC1 | inactive
18 | CNc1ncnc2ccc(-c3cccc(NS(C)(=O)=O)c3)cc12 | inactive
19 | C=C1O[C@@](CO)(n2cnc3c(N)ncnc32)[C@H](O)[C@@H]1O | inactive
20 | Cc1cccc(N2CCN(C(=O)c3cc4c(=O)[nH]c5ccccc5c4n3C)CC2)c1C | 31.6 µM (active)
21 | O=C(O)CCn1c(O)c(C=C2N=c3ccccc3=N2)sc1=S | 10 µM (active)
22 | Cc1cc(=O)[nH]c(SCc2ccc(Cl)cc2)n1 | inactive

Row | SMILES | Potency
23 | COc1ccc(CNC(=O)CSCc2nc(-c3ccccc3F)oc2C)cc1 | inactive
24 | Cc1cc(C)cc(-n2c(SCC(=O)NCC3CCCO3)nc3c([nH]c4ccccc43)c2=O)c1 (centres undefined) | inactive
25 | O=C(C(=O)N1CCOc2ccc(CN3CCN(Cc4ccccn4)CC3)cc2C1)c1ccccc1 | inactive
26 | COc1ccccc1N1CCN(C2C(=O)c3ccccc3N2C(C)=O)CC1 (centres undefined) | inactive
27 | Cc1ccc(S(=O)(=O)NCCC(=O)Nc2cccc(S(N)(=O)=O)c2)cc1C | inactive
28 | CCCCN1CC(c2nc3ccccc3n2CCCCOc2ccc(C)cc2C)CC1=O (centres undefined) | 39.8 µM (active)
29 | CCOC(=O)C(=Cc1ccccc1)C(=O)c1ccccc1 | 8.91 µM (active)
30 | COC(C/C=C/C(=O)[C@@H](C)OCc1ccccc1)OC | 39.8 µM (active)
31 | CCc1ccc(NC(=O)CN2C(=O)C(c3ccccc3)=NC23CCCCCC3)cc1 | inactive
32 | CCn1c2ccccc2c2nnc(SCC(=O)O)nc21 | inactive
33 | COc1ccccc1CNc1ncncc1-c1cccc(NS(C)(=O)=O)c1 | inactive
34 | C[N+](C)(C)CCCCCNCC12CC3CC(CC(C3)C1)C2 | inactive
35 | COc1ccc(S(=O)(=O)NCC(c2ccc(N(C)C)cc2)N2CCCC2)cc1 (centres undefined) | inactive
36 | COc1ccc(NC(C)=O)cc1NC(=O)CN1CCN(C2c3ccccc3-c3ccccc32)CC1 | 31.6 µM (active)
37 | c1ccc(CC2CCN(c3nc4ccccc4n4cnnc34)CC2)cc1 | inactive
38 | CC(=O)Nc1ccc(C(=O)Nc2nc(-c3cc(C)n(Cc4ccccc4)c3C)cs2)cc1 | 22.4 µM (active)
39 | O=c1cnc2cnc(Nc3ccccc3)nc2n1Cc1ccc(F)cc1 | inactive
40 | CN(Cc1ccco1)c1ncncc1-c1ccoc1 | inactive
41 | CCN(C(=O)Nc1cccc2ccccc12)c1ccccc1 | inactive
42 | Cc1cnc(-n2ncc(C(=O)N3CCN(C(C)C)CC3)c2-c2ccco2)nc1-c1ccc(F)cc1 | inactive
43 | COC(=O)c1c(OCc2ccc(F)cc2)cc(=O)n2c1CCN(Cc1ccc3cccnc3c1)CC2 | inactive
44 | COCC(=O)Nc1cc(C(=O)N2CCCC(c3ccccc3)CC2)c2c(c1)nc(-c1ccncc1)n2C (centres undefined) | inactive

Row | SMILES | Potency
45 | COc1cccc(Cn2c(=O)c(-c3ccccc3)nc3cnc(OC)nc32)c1 | inactive
46 | CCOC(=O)c1cc(OC(=O)c2ccccc2Cl)n(-c2ccccc2)n1 | inactive
47 | COc1ccc(-c2[nH]c3c(c2-c2c(-n4cccc4)n(C)c(=O)n(C)c2=O)c(=O)n(C)c(=O)n3C)cc1 | inactive
48 | O=C(OC12CC3CC(CC(C3)C1)C2)c1ccc(NCc2cc(O)ccc2O)cc1 | 12.6 µM (active)
49 | Cc1oc(-c2cccc(NC(=O)c3ccccc3)c2)nc1CNC(=O)c1cnc2ccccn2c1=O | inactive
50 | Cn1c(=O)c2c(nc(SCC(=O)Nc3ccc(F)cc3)n2Cc2ccccc2)n(C)c1=O | inactive
51 | CN1CCCC1CCO[C@@](C)(c1ccccc1)c1ccc(Cl)cc1 (some centres undefined) | inactive
52 | CCc1nc2cc(C(=O)NCC3CCS(=O)(=O)C3)cc(NC(=O)c3ccccc3OC)c2n1C (centres undefined) | inactive
53 | CN(Cc1ccco1)c1cc(-c2ccccc2C(F)(F)F)ncn1 | inactive
54 | CC(C)CCn1c(CN(C)Cc2ccccc2)nc2c1c(=O)n(C)c(=O)n2C | 39.8 µM (active)
55 | CCOc1ccc(NC(=O)C2CCCN(C(=O)Nc3ccccc3)C2)cc1 (centres undefined) | inactive
56 | COC(=O)CC1C(C)(C)C(OC(C)=O)C2CC3=C4CC(=O)OC(c5ccoc5)[C@]4(C)CCC3[C@@]1(C)C2=O (some centres undefined) | inactive
57 | O=C(Nc1cccc(F)c1)N1CC2(CCN(C(=O)c3csnn3)CC2)C1 | inactive
58 | Cc1nc2cnc(Nc3ccccc3)nc2n(Cc2ccc(F)cc2)c1=O | inactive
59 | Cc1ccc(NC(=O)N2CCC(C(=O)NCc3ccc(F)cc3)CC2)cc1 | 7.08 µM (active)
60 | O=c1ccn([C@@H]2O[C@H](COP(=O)(O)OP(=O)(O)OP(=O)(O)O)[C@@H](O)[C@H]2O)c(=O)[nH]1 | inactive
61 | CCc1ccccc1NC(=O)N1CCC2(CC1)Oc1ccccc1C(=O)N2Cc1ccccc1F | inactive
62 | CC(C)CNC(=O)C1CCCN(S(=O)(=O)c2ccc(-n3cnnn3)cc2)C1 (centres undefined) | inactive
63 | COc1ccc(NC(=O)N2CC3(CCN(C(C)=O)CC3)C2)cc1 | inactive
64 | COc1ccc(CN2CCC3(CCC(CNC(=O)c4ccco4)O3)CC2)cc1OC (centres undefined) | inactive
